Consider 21 sequences from PMC3218832.

Common to all, as to test: protein binding microarray; high values mean tight binding
Common to all, as to conditions: dsDNA, one strand shown

For experiment [1], the target named is RELARELA (p65 homodimer) (Homo sapiens, UniProt Q04206 1-307).
Experiment [2] deals with p50p50 homodimer (Homo sapiens, UniProt P19838 7-356).
Experiment [3] deals with T1, p52p52 homodimer (Homo sapiens, UniProt Q00653 4-332).
T1 sequence: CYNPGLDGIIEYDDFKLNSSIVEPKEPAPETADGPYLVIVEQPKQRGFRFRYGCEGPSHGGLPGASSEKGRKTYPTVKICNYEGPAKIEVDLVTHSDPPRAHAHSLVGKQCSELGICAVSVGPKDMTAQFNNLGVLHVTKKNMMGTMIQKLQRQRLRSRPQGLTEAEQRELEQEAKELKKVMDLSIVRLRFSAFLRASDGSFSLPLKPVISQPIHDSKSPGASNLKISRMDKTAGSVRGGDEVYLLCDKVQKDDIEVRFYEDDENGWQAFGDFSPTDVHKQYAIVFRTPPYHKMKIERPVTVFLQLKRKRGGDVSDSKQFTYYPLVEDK

The target in experiment [4] is RELA (p65) subunit of heterodimer;p50 subunit (Homo sapiens;Homo sapiens, UniProt Q04206;P19838 1-307;7-356).
Chain of RELA (p65) subunit of heterodimer;p50 subunit (Q04206 1-307, chain 1 of 2): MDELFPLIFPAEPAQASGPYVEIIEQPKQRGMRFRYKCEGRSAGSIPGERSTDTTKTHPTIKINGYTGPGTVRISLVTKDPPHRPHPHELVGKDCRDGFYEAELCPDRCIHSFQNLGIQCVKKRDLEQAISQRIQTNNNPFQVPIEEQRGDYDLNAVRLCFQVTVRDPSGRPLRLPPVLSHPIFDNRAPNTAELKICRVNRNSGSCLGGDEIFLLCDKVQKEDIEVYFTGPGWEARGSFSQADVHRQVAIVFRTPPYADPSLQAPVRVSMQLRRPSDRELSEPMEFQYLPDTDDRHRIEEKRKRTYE
Chain of RELA (p65) subunit of heterodimer;p50 subunit (P19838 7-356, chain 2 of 2): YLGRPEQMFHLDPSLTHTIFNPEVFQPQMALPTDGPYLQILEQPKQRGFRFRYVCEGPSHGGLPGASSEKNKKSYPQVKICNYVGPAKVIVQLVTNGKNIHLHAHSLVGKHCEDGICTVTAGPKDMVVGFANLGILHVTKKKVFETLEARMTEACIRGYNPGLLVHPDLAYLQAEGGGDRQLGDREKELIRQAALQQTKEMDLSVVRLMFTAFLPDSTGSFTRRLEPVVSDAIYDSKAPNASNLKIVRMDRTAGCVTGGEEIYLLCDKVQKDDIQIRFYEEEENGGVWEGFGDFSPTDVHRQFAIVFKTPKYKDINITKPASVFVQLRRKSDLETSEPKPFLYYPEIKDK
Experiment [5] concerns the target RELA (p65) subunit of heterodimer;p52 subunit (Homo sapiens;Homo sapiens, UniProt Q04206;Q00653 1-307;4-332).
In experiment [6] the target is RELB subunit;p50 subunit (Homo sapiens;Homo sapiens, UniProt Q01201;P19838 120-401;7-356).
Experiment [7] has as its target T2, RELB subunit;p52 subunit (Homo sapiens;Homo sapiens, UniProt Q01201;Q00653 120-401;4-332).
T2 sequence 1: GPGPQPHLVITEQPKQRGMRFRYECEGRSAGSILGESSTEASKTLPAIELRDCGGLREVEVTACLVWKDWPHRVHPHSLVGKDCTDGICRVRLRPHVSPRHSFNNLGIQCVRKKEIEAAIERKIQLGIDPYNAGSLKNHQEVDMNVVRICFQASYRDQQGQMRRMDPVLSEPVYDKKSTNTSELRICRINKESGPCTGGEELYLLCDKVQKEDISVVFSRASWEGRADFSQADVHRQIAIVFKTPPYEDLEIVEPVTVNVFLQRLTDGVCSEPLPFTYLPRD
T2 sequence 2: T1 sequence

Experiment [8] deals with C-Rel subunit;p50 subunit (Homo sapiens;Homo sapiens, UniProt Q04864;P19838 1-285;7-356).
The target of experiment [9] is T3, C-Rel subunit;p52 subunit (Homo sapiens;Homo sapiens, UniProt Q04864;Q00653 1-285;4-332).
T3 sequence 1: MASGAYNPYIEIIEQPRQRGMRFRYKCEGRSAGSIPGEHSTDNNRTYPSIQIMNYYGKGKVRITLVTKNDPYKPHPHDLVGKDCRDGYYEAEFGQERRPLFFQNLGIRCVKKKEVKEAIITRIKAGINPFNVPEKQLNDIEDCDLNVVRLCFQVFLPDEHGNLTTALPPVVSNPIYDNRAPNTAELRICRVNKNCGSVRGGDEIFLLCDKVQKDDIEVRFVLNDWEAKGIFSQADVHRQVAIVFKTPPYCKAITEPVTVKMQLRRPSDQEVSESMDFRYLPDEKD
T3 sequence 2: T1 sequence

Chain of RELARELA (p65 homodimer) (Q04206 1-307): as the sequence (Q04206 1-307, chain 1 of 2) above
Chain of p50p50 homodimer (P19838 7-356): as the sequence (P19838 7-356, chain 2 of 2) above

In the case of GAGAGGGTCCC, the binding signal in [1] was -0.00134 z-score; in [2] it was -0.361 z-score; in [3], -0.132 z-score; in [4] it was -0.312 z-score; in experiment [5], -0.187 z-score; in [6], -0.0754 z-score. Besides, the binding signal in [7] was -0.109 z-score; in experiment [8], -0.406 z-score; in experiment [9], -0.351 z-score.
In the case of AAAGGATCCCT, the binding signal in experiment [1] was -0.446 z-score; in [2], -0.455 z-score; in experiment [3], -0.198 z-score; in experiment [4] it was -0.582 z-score; in [5] it was -0.469 z-score; in experiment [6], -0.388 z-score. The figures for the binding signal in experiment [7], in experiment [8] and in experiment [9] were -0.424 z-score, -0.748 z-score and -0.634 z-score, respectively.
On to CGAGTTTCCCT, for which the binding signal in experiment [1] was found to be 1.14 z-score; in [2], 1.12 z-score; in experiment [3] it was 1.17 z-score; in [4], 1.16 z-score; in experiment [5], 1.16 z-score; in [6], 1.04 z-score. Moreover, the binding signal worked out at 1.42 z-score in experiment [7], 1.07 z-score in experiment [8] and 0.975 z-score in experiment [9].
In the case of AGAAACTTCCC, the binding signal in [1] turned out to be 2.01 z-score; in [2], 0.652 z-score; in [3] it was 0.45 z-score; in experiment [4], 0.846 z-score; in experiment [5], 0.818 z-score; in experiment [6] it was 0.409 z-score. Moreover, the binding signal turned out to be 0.541 z-score in experiment [7], 0.576 z-score in [8] and 0.741 z-score in experiment [9].
In the case of GAGATATCCCC, the binding signal in experiment [1] was found to be 0.294 z-score; in experiment [2], 1.12 z-score; in [3] it was 1.16 z-score; in [4], 1.33 z-score; in experiment [5], 1.3 z-score; in experiment [6] it was 1.08 z-score. Moreover, the binding signal in [7] came out at 0.95 z-score; in experiment [8], 0.698 z-score; in experiment [9], 0.964 z-score.
Take AGATACCCCCT: the binding signal is 0.103 z-score in experiment [1]; 1.43 z-score in experiment [2]; 1.19 z-score in [3]; 1.36 z-score in experiment [4]; 1.5 z-score in experiment [5]; 1.38 z-score in experiment [6]. For the same sequence, the binding signal was 1.84 z-score in experiment [7], 1.13 z-score in [8] and 1.24 z-score in experiment [9].
With GAATGCCTCCT, the binding signal was -0.0578 z-score in experiment [1]; -1.27 z-score in [2]; -0.691 z-score in [3]; -0.691 z-score in experiment [4]; -0.961 z-score in experiment [5]; -1.06 z-score in [6]. In addition, the values for the binding signal in experiment [7], in experiment [8] and in experiment [9] were -1.25 z-score, -1.51 z-score and -0.845 z-score, respectively.
In the case of CGAGTGACCCT, the binding signal was -1.21 z-score in experiment [1]; -1.33 z-score in experiment [2]; -0.545 z-score in experiment [3]; -0.827 z-score in [4]; -0.906 z-score in experiment [5]; -0.855 z-score in [6]. In addition, the binding signal in [7] was -0.722 z-score; in experiment [8], -1.34 z-score; in experiment [9], -0.744 z-score.
With CAGTGAGTCCC, the binding signal came out at 0.14 z-score in experiment [1]; 0.525 z-score in experiment [2]; 0.308 z-score in experiment [3]; 0.411 z-score in experiment [4]; 0.115 z-score in experiment [5]; 0.511 z-score in experiment [6]. The binding signal was 0.164 z-score in experiment [7], 0.393 z-score in experiment [8] and 0 z-score in experiment [9].
Turning to CAGTTACTCCT, the binding signal in experiment [1] was -0.453 z-score; in experiment [2] it was -1.22 z-score; in experiment [3], -0.649 z-score; in experiment [4], -0.763 z-score; in [5] it was -0.94 z-score; in [6], -0.976 z-score. Further, the binding signal in experiment [7] is -0.763 z-score; in experiment [8], -1.08 z-score; in experiment [9], -0.871 z-score.
CAGGAGGTCCT: the binding signal in experiment [1] is 0.426 z-score; in [2] it was -1.52 z-score; in experiment [3], -0.389 z-score; in experiment [4] it was -0.781 z-score; in [5] it was -0.822 z-score; in experiment [6], -0.523 z-score. The binding signal in experiment [7] is -0.466 z-score; in experiment [8], -0.953 z-score; in experiment [9], -0.415 z-score.
For the sequence CAATTCGTCCC, the binding signal is 0.717 z-score in experiment [1]; 0.108 z-score in experiment [2]; 0.533 z-score in experiment [3]; -0.0179 z-score in experiment [4]; 0.123 z-score in experiment [5]; 0.362 z-score in [6]. The values for the binding signal in [7], in experiment [8] and in experiment [9] were 0.547 z-score, 0.479 z-score and 0.00577 z-score, respectively.
For the sequence CGGGAGATCCT, the binding signal in experiment [1] is -0.093 z-score; in [2], 0.247 z-score; in experiment [3] it was 0.164 z-score; in experiment [4], -0.217 z-score; in experiment [5] it was 0.0606 z-score; in [6], 0.132 z-score. Further, the binding signal is 0.152 z-score in experiment [7], -0.227 z-score in experiment [8] and 0.0327 z-score in [9].
In the case of AGGGGACTCCC, the binding signal in [1] was 1.57 z-score; in experiment [2], 0.939 z-score; in [3], 2.92 z-score; in experiment [4], 2.01 z-score; in experiment [5], 2.28 z-score; in experiment [6], 1.82 z-score. For the same sequence, the results for the binding signal in [7], in experiment [8] and in [9] were 2.3 z-score, 1.9 z-score and 2.77 z-score, respectively.
For the sequence CGGGACTCCCC, the binding signal came out at 1.91 z-score in experiment [1]; 0.81 z-score in [2]; 2.76 z-score in experiment [3]; 1.88 z-score in experiment [4]; 1.9 z-score in experiment [5]; 1.59 z-score in [6]. Besides, the binding signal in [7] was 1.87 z-score; in experiment [8], 1.93 z-score; in experiment [9], 2.5 z-score.
With AGGAGTGTCCC, the binding signal in experiment [1] amounted to 1.3 z-score; in [2], 0.0859 z-score; in [3] it was 0.362 z-score; in experiment [4] it was 0.736 z-score; in [5], 0.372 z-score; in [6], 0.333 z-score. Moreover, the binding signal in experiment [7] is 0.321 z-score; in experiment [8], 0.586 z-score; in [9], 0.486 z-score.
As to CGAAAGATCCC, the binding signal in [1] was 0.0219 z-score; in [2] it was -0.089 z-score; in experiment [3] it was -0.151 z-score; in experiment [4] it was -0.0254 z-score; in [5], -0.0507 z-score; in experiment [6], 0.0265 z-score. Moreover, the binding signal is -0.282 z-score in experiment [7], -0.258 z-score in [8] and -0.147 z-score in experiment [9].
In the case of AAAGGGATCCC, the binding signal is 0.0658 z-score in [1]; -0.302 z-score in experiment [2]; 0.0251 z-score in experiment [3]; -0.128 z-score in experiment [4]; -0.268 z-score in experiment [5]; -0.184 z-score in experiment [6]. The binding signal in experiment [7] is -0.115 z-score; in [8], -0.213 z-score; in experiment [9] it was -0.202 z-score.
In the case of CGATTAACCCT, the binding signal in experiment [1] is -0.485 z-score; in experiment [2] it was -0.551 z-score; in experiment [3], -0.421 z-score; in experiment [4], -0.497 z-score; in experiment [5] it was -0.556 z-score; in experiment [6] it was -0.691 z-score. The figures for the binding signal in [7], in experiment [8] and in experiment [9] were -0.624 z-score, -0.83 z-score and -0.644 z-score, respectively.
On to GGGAGTGTCCT, for which the binding signal in experiment [1] is 0.931 z-score; in experiment [2], -0.152 z-score; in [3], 0.385 z-score; in experiment [4] it was 0.0362 z-score; in experiment [5] it was 0.309 z-score; in experiment [6], -0.212 z-score. Also, the binding signal in experiment [7] is 0.00999 z-score; in [8] it was -0.0276 z-score; in experiment [9], 0.382 z-score.
As to CGGTACTCCCT, the binding signal in [1] came out at 0.445 z-score; in experiment [2], 0.837 z-score; in experiment [3] it was 0.708 z-score; in experiment [4] it was 0.515 z-score; in [5], 0.425 z-score; in [6], 0.724 z-score. The binding signal was determined as 0.415 z-score in [7], 0.323 z-score in experiment [8] and 0.382 z-score in [9].
